Assay results reported in PubChem BioAssay (NCATS).
Results filed as inconclusive are left out. A number with no mark means an inactive call. The source made the active and inactive calls. The call rests on the fitted dose curve; in most records, active means well fitted inhibition curve with a large enough effect; inconclusive means small, poorly fitted or top-dose-only effect; inactive means flat fitted curve, though single readings scatter.

biological target: Ubiquitin carboxyl-terminal hydrolase 1 (Homo sapiens) (UniProt O94782); assay: Inhibitors of USP1/UAF1: Pilot qHTS (AID 504865); settings: purified USP1/UAF1, Ub-rhodamine cleavage fluorescence; series mostly up to 114 µM; activity change, negative = inhibition: at the top concentration;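 further: rhodamine fluorescence freed from ubiquitin-rhodamine substrate followed over time; top concentration of the series differs between compounds; nearly all actives have a fitted effect of over 35% in size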
Sequence (O94782 whole entry, looked up): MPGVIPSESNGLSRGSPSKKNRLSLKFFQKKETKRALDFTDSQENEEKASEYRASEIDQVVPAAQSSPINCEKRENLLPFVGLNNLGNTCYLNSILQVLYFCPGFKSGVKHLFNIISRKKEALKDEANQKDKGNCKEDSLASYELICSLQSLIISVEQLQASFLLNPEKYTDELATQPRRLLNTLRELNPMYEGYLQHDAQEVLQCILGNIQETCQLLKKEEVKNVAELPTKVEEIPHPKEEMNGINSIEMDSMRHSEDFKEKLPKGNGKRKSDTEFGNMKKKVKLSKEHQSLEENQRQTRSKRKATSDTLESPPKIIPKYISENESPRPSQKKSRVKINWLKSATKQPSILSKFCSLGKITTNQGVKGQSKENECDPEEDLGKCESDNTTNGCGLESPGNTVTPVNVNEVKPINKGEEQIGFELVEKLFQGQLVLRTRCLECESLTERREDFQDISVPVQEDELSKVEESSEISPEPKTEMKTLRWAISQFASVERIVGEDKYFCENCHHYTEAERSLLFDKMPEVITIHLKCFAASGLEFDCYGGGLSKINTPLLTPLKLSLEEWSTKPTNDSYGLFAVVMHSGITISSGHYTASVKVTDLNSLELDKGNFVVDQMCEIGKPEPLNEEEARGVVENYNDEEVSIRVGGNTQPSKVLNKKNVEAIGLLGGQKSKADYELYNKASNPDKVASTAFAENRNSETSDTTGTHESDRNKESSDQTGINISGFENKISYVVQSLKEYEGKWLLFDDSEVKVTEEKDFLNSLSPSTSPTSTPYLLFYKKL
In short: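 1nM USP1/UAF1 + cpd, 15 min RT; start w/ Ub-Rho 150nM final; kinetic FL 480/540 nm, 6 reads q60 s. Buffer 50mM HEPES pH 7.8, 0.5mM EDTA, 1mM TCEP, 0.01% Tween-20, 0.1 mg/ml BSA.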
On the % scale 0 is the no-effect control and ±100 the full control effect.

| SMILES | Potency | activity change, negative = inhibition |
| --- | --- | --- |
| O=C(O)c1ccccc1OP(=O)(O)O | inactive |  |
| Cc1cc(C)nc(NS(=O)(=O)c2ccc(N)cc2)n1 | inactive |  |
| O=C1c2ccccc2C(=O)C1c1ccc(Br)cc1 |  | -2.81% |
| Cc1c(N(C)C)c(=O)n(-c2ccccc2)n1C | inactive |  |
| C[C@@H]1O[C@@H](OC[C@H]2O[C@@H](Oc3c(-c4ccc(O)c(O)c4)oc4cc(O)cc(O)c4c3=O)[C@H](O)[C@@H](O)[C@@H]2O)[C@H](O)[C@H](O)[C@H]1O |  | -15.2% |
| CCCCCC(N)=O |  | -7.39% |
| Cc1ccc(C(C)C)c(O)c1 |  | -1.22% |
| Cc1ccsc1/C=C/C1=NCCCN1C |  | -5.44% |
| NS(=O)(=O)c1cc(C2(O)NC(=O)c3ccccc32)ccc1Cl (configuration not stated) |  | -8.67% |
| O=C(O)c1ccccc1C(=O)Nc1ccc(S(=O)(=O)Nc2nccs2)cc1 | inactive |  |
| NC(=O)NC1NC(=O)NC1=O (configuration not stated) |  | -1.63% |
| CC(=O)OCC(COC(C)=O)OC(C)=O | inactive |  |
| O=c1[nH]c2cc(C(F)(F)F)c(N3CCOCC3)cc2n(CP(=O)(O)O)c1=O |  | -5.94% |
| Cn1c(=O)c2c(ncn2CCO)n(C)c1=O | inactive |  |
| Cc1ccc(S(=O)(=O)NC(=O)NC2CCCCCCC2)cc1 |  | -2.11% |
| CC(=O)NS(=O)(=O)c1ccc(N)cc1 | inactive |  |
| OCc1ccc(Cl)cc1Cl |  | -6.47% |
| Cc1cc(=O)[nH]c(=S)[nH]1 |  | -7.57% |
| C/C=C/C(=O)N(CC)c1ccccc1C |  | -10.2% |

| SMILES | Potency | activity change, negative = inhibition |
| --- | --- | --- |
| COC(=O)c1ccccc1C(=O)c1ccc(OCCN2CCCCC2)cc1 |  | 0.879% |
| Cn1c([N+](=O)[O-])cnc1COC(N)=O |  | -12.5% |
| O=C(Cn1ccnc1[N+](=O)[O-])NCCO | inactive |  |
| NS(=O)(=O)c1cc2c(cc1C(F)(F)F)NCNS2(=O)=O |  | 0.268% [at 54.9 µM] |
| NS(=O)(=O)c1ccc(C(=O)O)cc1 |  | -8.41% |
| O=C(O)CCCCC1CCSS1 (configuration not stated) |  | 3.49% |
| O=C(CCBr)N1CCN(C(=O)CCBr)CC1 |  | -12.4% |
| NCc1ccc(S(N)(=O)=O)cc1 | inactive |  |
| C1CCN2C[C@@H]3C[C@@H](CN4CCCC[C@@H]34)[C@H]2C1 |  | -4.47% |
| Nc1ncnc2c1ncn2[C@@H]1O[C@H](COP(=O)(O)O)[C@@H](O)[C@H]1O |  | -3.28% |
| NC(=O)CCCCC1CCSS1 (configuration not stated) |  | -1.47% |
| COc1nccnc1NS(=O)(=O)c1ccc(N)cc1 |  | 0.411% |
| O=C(O)Cc1ccc(CCNS(=O)(=O)c2ccc(Cl)cc2)cc1 |  | -5.75% |
| COc1ccccc1OCC(O)CO (configuration not stated) |  | 2.9% |
| CC[N+](CC)(CC(=O)Nc1c(C)cccc1C)Cc1ccccc1 |  | 8.46% [at 54.9 µM] |
| Cc1ncc(CO)c(CN)c1O |  | 4.92% |
| CC(=O)N[C@@H](CC(C)C)C(=O)O |  | -0.611% [at 54.9 µM] |
| C[C@@H]1CCC[C@H](C)N1 |  | -6.16% [at 54.9 µM] |
